# Screens: PubChem, several laboratories
# PABP FP inh: blocks human PABP binding to poly(A) RNA. P11940. fluorescence polarization. calls only at 35 µM. 290,000 compounds, 1% hits;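 further: calls also rest on retests at 20 µM and on dose response follow-up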
# EBV gp42 block: inhibitors of Epstein-Barr virus glycoprotein 42; Q1HVG2; Fluorescence polarization binding assay, mP read-out; inhibition, % (tested at 21.74 µM); 220,000 compounds, 0.42% hits; in the data active means inhibition above about 50%
# MLLE-PAM2 inh: blocks PAM2 peptide binding to the PABP1 MLLE domain. P11940. GST-MLLE / FITC-PAM2 fluorescence polarization. 360,000 compounds, 0.36% hits. inhibition, % at 20 µM; in the data active means inhibition above about 35%, passing the limit was not always enough
# MEX-5 binding: C. elegans MEX-5 TCR-2 RNA binding activity; MEX-5/FITC-TCR2 RNA binding, fluorescence polarization; active compounds read low; activity score (negative = inhibition of binding), % at 10 µM; 300,000 compounds, 0.38% hits; AID 1832;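 active means inhibition past about -25% in most replicates, and total fluorescence under double the plate's negative control median, limit read from the data; inconclusive means replicates evenly split on the limit, or fluorescence at least double controls; inactive means too little inhibition in most replicates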
# Target sequence (Q9XUB2 whole entry, looked up): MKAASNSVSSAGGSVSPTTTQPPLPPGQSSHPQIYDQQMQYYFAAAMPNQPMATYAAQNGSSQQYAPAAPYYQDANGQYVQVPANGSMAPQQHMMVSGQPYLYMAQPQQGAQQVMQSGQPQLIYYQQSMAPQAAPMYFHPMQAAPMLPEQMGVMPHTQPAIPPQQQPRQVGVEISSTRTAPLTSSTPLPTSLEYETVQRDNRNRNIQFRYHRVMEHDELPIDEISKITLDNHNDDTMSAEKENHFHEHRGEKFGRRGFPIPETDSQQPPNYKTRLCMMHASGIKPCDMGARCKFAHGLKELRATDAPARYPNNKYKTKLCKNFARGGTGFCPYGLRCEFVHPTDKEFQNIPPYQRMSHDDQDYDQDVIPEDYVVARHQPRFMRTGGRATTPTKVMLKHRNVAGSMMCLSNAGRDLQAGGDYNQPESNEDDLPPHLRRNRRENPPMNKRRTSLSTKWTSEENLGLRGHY
# eIF4H inh: inhibitors of RNA binding by human eIF4H; eIF4H fluorescence polarization binding assay; inhibition, % at 35 µM; 290,000 compounds, 0.94% hits; AID 2012;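 further: calls also rest on retests at 20 µM and on dose response follow-up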
# A number is an active result; 0 = inactive; ? = inconclusive; - = not tested or not shown; + = active, no number; ! = a repeat was not active. A selection: hits, their analogues and other compounds. The true share with any hit is near 1.8%. Unless noted, how the calls were made is not given here.
SMILES,PABP FP inh,EBV gp42 block,MLLE-PAM2 inh,MEX-5 binding,eIF4H inh
CN1CCN(c2ccc(CNC(=O)C3Cc4c(-c5ccc(Cl)cc5)ccnc4O3)cc2)CC1 (stereo not drawn),-,-,0,-,-
CCCCCC(=O)N1C[C@H](O)[C@@H](n2cc(C3CC3)nn2)C[C@@H]1c1ccc(C)cc1,-,-,0,-,-
COC(=O)CCC(=O)OC1(C)C(=O)C=C2C=C(C3CC3)N(Cc3ccco3)C=C2C1=O (stereo not drawn),+,0,0,0,88
O=C(O)c1ccc2c(c1)C(=O)N(N1C(=O)c3ccccc3C1=O)C2=O,+,0,0,0,0
NC(=O)C1CCN(C(=O)CN2CCCc3ccccc32)CC1,+,0,0,0,78.2
COc1ccccc1OCC(=O)NCCNC(=O)COc1ccccc1OC,0,0,39.9,0,0
O=C(O)C(=O)/C(=C\c1ccsc1)c1ccc2ccccc2n1,0,-,0,-47.9,0
COc1ccc(OC)c2sc(N(CCCN(C)C)C(=O)CCS(=O)(=O)c3ccccc3)nc12,-,-,43,0,-
CC(=O)Nc1ccc(-c2ccc3nnc(C)n3n2)cc1,0,0,0,0,0
CCOC(=O)C1(C)CCCN(C(=O)c2cccnc2)C1 (stereo not drawn),-,-,0,-,-
CCOc1ccc(NC(=O)OCCN2CCN(CCc3ccccc3)C(C)C2)cc1 (stereo not drawn),-,-,0,-,-
N#CC1=C(N)OC2=C(CCC/C2=C/c2ccoc2)C1c1ccoc1 (stereo not drawn),0,0,-,0,0
CCN(CC(=O)N1CCCC1)S(=O)(=O)c1ccccc1,+,-,0,0,71.8
CCCCN1C(=O)C2(NNc3ccccc3O2)c2ccccc21 (stereo not drawn),0,0,0,0,0
CC(=O)NC(c1cccc(F)c1)c1nc(/C=C/c2ccccc2)cs1 (stereo not drawn),-,-,0,-,-
CCOc1[nH]c(/N=C/c2ccco2)c(C#N)c1C#N,+,0,0,-,100
CCOC(=O)CSc1ncc(OC)c(=O)[nH]1,0,0,0,0,0
COc1ccccc1C1C=C(c2ccc(Cl)cc2)Nc2nc(N3C(=O)CCC3=O)nn21 (stereo not drawn),0,0,0,-,0
C[C@]12c3[nH]c4ccc(Cl)cc4c3CCN1C(=O)[C@@H](CC(=O)NCc1ccco1)C[C@@H]2C(=O)N1CCCCC1,-,-,0,-,-
COc1cc2ccccc2cc1C(=O)NC(=S)Nc1ccc(C(=O)O)cc1,0,-,0,0,0
O=C(Nc1ccccc1F)c1csc([C@@H]2C[C@H](O)[C@@H](CO)O2)n1,-,-,0,-,-
Cc1ccccc1Nc1nnc(SCC(=O)NC(=O)NCc2ccco2)s1,0,0,0,0,59.1
Cc1cc(C)n(CC2CC(=O)N(c3ccc(F)c(Cl)c3)C2=O)n1 (stereo not drawn),0,0,0,-,0
Cn1c(=O)c2[nH]c(-c3ccccc3Cl)c(O)c2n(C)c1=O,0,65.1,0,0,?
COc1ccc(-c2cn[nH]c2-c2ccc(OCC(=O)NN)cc2O)cc1OC,0,-,0,-46,0
SMILES,PABP FP inh,EBV gp42 block,MLLE-PAM2 inh,MEX-5 binding,eIF4H inh
COc1ccc(Cl)cc1-c1cc(C(=O)NCc2cccs2)[nH]n1,-,-,0,-,-
Nc1nnnn1/N=C/c1cc(Cl)cc(Cl)c1O,?,-,0,0,?
O=C(CSc1nnc(SCc2ccccc2)s1)N/N=C/C=C\c1ccco1,0,53.2,0,0,0
CC(=O)c1c(C)[nH]c(-c2ccccc2)nc1=S,0,0,0,0,0
N=C1C(c2nc3ccccc3[nH]2)=C(O)CN1c1ccccc1,0,0,0,0,0
C/C(=N\NC(=S)Nc1cccc(C)c1)c1cccc(N)c1,0,0,0,0,0
CC1(C(=O)NCc2cccc3ccccc23)CCN1Cc1cccc2c1OCO2 (stereo not drawn),-,-,0,-,-
CC(C)N1CCc2c(sc(NC(=O)c3ccc4ccccc4c3)c2C(N)=O)C1,0,-,0,-37.4,?
Cc1cccc(C(=O)NCCC(=O)Nc2nc(C)c(Cc3ccc4c(c3)OCO4)s2)c1,+,0,0,0,+
CCC(C)N(C(=O)COC(=O)CNC(=O)c1ccccc1F)C1CCS(=O)(=O)C1 (stereo not drawn),0,0,0,0,0
O=c1[nH]c(=S)[nH]c2c1C(c1ccc(Br)cc1)c1c([nH]c(=S)[nH]c1=O)O2,+,-,0,-71,83
CCN(C(=O)CSc1n[nH]c(-c2ccc(OC)cc2)n1)c1c(N)n(Cc2ccccc2)c(=O)[nH]c1=O,-,-,0,-,-
O=C(O)c1cc(-c2ccco2)nn1-c1cccc(Cl)c1,+,0,0,0,0
COc1cccc(NC(=S)N/N=C2/CCCCc3ccccc32)c1,0,0,45,0,0
COc1ccc(S(=O)(=O)NC(=O)C2(C)CCN2C(=O)C2CC2)cc1 (stereo not drawn),-,-,0,-,-
O=C(CCl)NCCN1C(=O)S/C(=C\c2cccnc2)C1=O,0,0,0,-59.7,0
NC(=S)c1cnn2c(-c3cccc(C(F)(F)F)c3)ccnc12,0,-,38,0,0
CC(C(=O)NC1C(=O)N2C(C(=O)O)=C(CSc3nnnn3C)CSC12)n1cc(Cl)cn1 (stereo not drawn),0,0,43,0,0
Cc1ccc(-c2nc(SCC(=O)N(C)c3c(N)n(Cc4ccccc4)c(=O)[nH]c3=O)n[nH]2)cc1,+,-,0,0,106
Nc1nnc(-c2cc3c(ccc4ccccc43)oc2=O)s1,0,66,-,-,86
O=C(NCCCN1CCCC1=O)C(=O)NCC1OCCCN1S(=O)(=O)c1ccccc1 (stereo not drawn),-,-,0,-,-
CCCCCCCCNC(=O)c1cccnc1SCC(=O)Nc1ccc(OC)cc1OC,+,0,0,0,64.2
O=C(O)C1CCCCC1C(=O)Nc1nc(-c2ccc(Cl)s2)cs1 (stereo not drawn),+,0,0,0,76.5
COc1ccc(-c2coc3c(C(=O)NCC4CC4)cccc23)c(C)c1,-,-,0,-,-
CC(CCc1ccco1)NC(=O)c1cccc2c1C(=O)N(C1CCCCC1)C2 (stereo not drawn),0,0,0,0,0
SMILES,PABP FP inh,EBV gp42 block,MLLE-PAM2 inh,MEX-5 binding,eIF4H inh
CC(C)c1nc2sc3c(SCC(=O)NCc4ccco4)ncnc3c2c2c1CCC2,0,0,0,0,14
Cc1ccccc1C(=O)Nc1ccc2c(C#N)c3nc4ccccc4nc3n2c1,0,112,0,0,?
c1ccc(OCc2nn3c(-c4ccncc4)nnc3s2)cc1,0,0,0,0,0
CC(=O)N1CCC(C(=O)Nc2cc(S(=O)(=O)N3CCCCC3)ccc2C)CC1,-,-,0,-,-
OCCN1CCN(c2ncnc3c2ncn3[C@H]2CN(Cc3cccc(C(F)(F)F)c3)C[C@@H](CO)O2)CC1,-,-,0,-,-
O=C(NCCO)c1cccc(-c2cnc3cccnn23)c1,-,-,0,-,-
CCN(C(=O)CN1CCCc2ccccc21)c1c(N)n(Cc2ccccc2)c(=O)[nH]c1=O,+,-,-,-,98.9
COC(=O)CCC(=O)OC1(C)C(=O)C=C2C=C(C3CC3)N(c3cccc(C#N)c3)C=C2C1=O (stereo not drawn),?,0,0,0,?
Cc1cccc(C)c1-n1nnnc1C(c1cc2ccccc2o1)N1CCN(C/C=C/c2ccccc2)CC1 (stereo not drawn),-,-,0,-,-
COc1cc(/C=N/NC(=O)c2ccccn2)cc2c1OCO2,+,0,0,0,?
O=C(CN1CCOCC1)Nc1cc([N+](=O)[O-])ccc1Cl,0,0,0,0,+
CC(NC(=O)c1ccccc1)C(=O)NC1=NCCS1 (stereo not drawn),0,0,0,0,0
